The values below come from PubChem BioAssay (NCATS).

Results filed as inconclusive are left out. Entries that show only a call come without a potency. Calls of active or inactive are those of the source. Calls follow the shape of the dose curve; as a rule, active = well fitted cell-killing curve with a large enough effect; inconclusive = small, poorly fitted or top-dose-only effect; inactive = flat fitted curve, though single readings scatter.
Potency is read from the fitted curve at half-maximal effect.

This assay is described as follows: Vero-766 cells viability qHTS against the NCATS CANVASS Library: Counterscreen for Zika virus inhibition assay (AID 1347394). Also: nearly all actives have a fitted effect of over 60% in size. Conditions: Vero 766 viability, CellTiter-Glo luminescence, 72 h; series mostly up to 46.1 µM. The source says:
Natural products and their derivatives continue to be wellsprings of nascent therapeutic potential. However, many laboratories have limited resources for biological evaluation, leaving their previously isolated or synthesized compounds largely or completely untested. To address this issue, the Canvass library of natural products was assembled (https://tripod.nih.gov/canvass), in collaboration with academic and industry researchers, for quantitative high-throughput screening (qHTS) across a diverse set of cell-based and biochemical assays. The pure (>85% purity by liquid chromatography/mass spectrometry [LC/MS]) Canvass library of 346 natural products were submitted by 45 academic laboratories and companies around the world. We collected pure natural products to circumvent deconvolution and structure elucidation due to time and resource limitations. The library was formatted into 1536-well plates and evaluated in 50 qHTS (in an 11-pnt concentration series) bioassays with broad scope of disease-relevant mechanisms. The resulting data set from 50 different assays was then systematically analyzed to identify overall trends and specific natural products with interesting biological activities. Reported herein are the results of each individual qHTS and their corresponding assay protocol. The vero cell viability assay was performed in the absence of Zika virus utilizing Cell Titer Glo to eliminate toxic compounds. A decrease in the luminescence signal is caused by cytotoxic compounds. National Center for Advancing Translational Sciences (NCATS), Rockville, MD National Institute of Health (NIH), Bethesda, Maryland
Zika-counterscreen assay protocol: 1. In a white-solid bottom, 1536-well tissue culture plate (Corning 7494), 3 uL of Vero 766 cells derived (African Green Monkey) were dispensed into columns 1, 2, and 5 - 48 using a Multidrop Combi (Thermo Fisher Scientific) at a final concentration of 1000 cells / well. Media only was dispensed in columns 3 and 4 to be used as a control (100% inhibition). 2. The assay plates were incubated overnight at 37C, 5% CO2, 95% humidity to acclimate and attach. 3. […] of compounds (in DMSO; columns 5-48) were pin transferred into the assay plates using the Kalypsis pin tool (Wako USA) equipped with a 1536-well pin heads. This yields a final concentration range of 0.001 - 77 uM. The assay plates were sealed with breathable film. 4. The assay plates were incubated for 72 hours at 37C, 5% CO2, 95% humidity. 5. After incubation, the seals were removed by Xpeel Automated Plate Seal Remover (Brooks Life Sciences) and 2.5 uL of CellTiter Glo reagent (Promega) was dispensed into the wells (columns 1 - 48, rows 1 - 32). 6. Luminescence signal was obtained via the ViewLux plate reader (Perkin Elmer) using the clear emission filter and 1x binning, 2 seconds exposure settings.
(In general: qHTS replaces the single test concentration by a dilution series.)
With `C[C@]12CC(O)C3[C@@H](CCC4C[C@@H](O)CC[C@@]43CO)[C@@]1(O)CCC2C1=CC(=O)OC1` (some centres undefined), the Potency result is “inactive”.
In the case of `CC(=O)N[C@H]1CCN2CCC[C@H]12` it was “inactive”.
Regarding `CCCC[C@@H]1CC[C@H]2CCCC(CCC)N12` (some centres undefined), the Potency entry is “inactive”.
For the compound `CC1=CC(=O)C2=C(C)C[C@H](O)[C@@H]3[C@H](OC(=O)[C@@H]3C)[C@@H]12`, the Potency result was “inactive”.
As to `CCCCC[C@@H]1OC(=O)[C@@H](C)N(C)C(=O)[C@H](CCCCC)OC(=O)C(C)N(C)C(=O)[C@H](CCCCC)OC(=O)[C@@H](C)N(C)C(=O)[C@H](CCCCC)OC(=O)C(C)N(C)C1=O` (some centres undefined), the Potency was 20.9 µM (active).
Consider `CNCCc1ccc(O)cc1`, for which the Potency result was “inactive”.
For `c1ccc2c3c([nH]c2c1)CNCC3`, the Potency entry was “inactive”.
For the compound `NCCc1ccccc1`, the Potency result was “inactive”.
On to `C/C=C1/CN2CC[C@]34C(=Nc5ccccc53)[C@@H]2C[C@@H]1[C@H]4C(=O)OC`, for which the Potency entry was “inactive”.
In the case of `CCC(=O)CCCCC[C@@H]1NC(=O)[C@H]2CCCCN2C(=O)[C@H]([C@@H](C)CC)NC(=O)[C@H](Cc2cn(OC)c3ccccc23)NC1=O` it was 1.86 µM (active); in that of `CN(C)Cc1c[nH]c2ccccc12`, “inactive”; in that of `CO[C@@H](/C=C/CC/C=C/C(=O)O)[C@@H](O)[C@H](C)[C@@H](O)/C(C)=C/[C@H](C)C(=O)CCCC1CC(=O)NC(=O)C1`, “inactive”.
For `CCN1C[C@]2(C)CC[C@@H](O)[C@]34C1[C@H](C[C@H]23)C12CCC(CC14)[C@](O)(CO)[C@H]2O` (some centres undefined), the Potency entry was “inactive”.
As to `CO[C@H](c1ccccc1)[C@H]1NC(=O)C(C)NC(=O)C(C[C@@H](C)CO)N(C)C(=O)[C@@H](C(O)c2cn(C(C)(C)C3CO3)c3ccccc23)NC(=O)C(C(C)C=C(C)C)NC(=O)C(CC(C)C)N(C)C(=O)C(C(C)C)NC1=O` (some centres undefined), the Potency entry is “inactive”.
As to `CCN1C[C@]2(C)CC[C@H](O)[C@]34C1C(C[C@H]23)[C@@]12CC[C@H](CC14)[C@](O)(COC(=O)c1ccc(OC)c(OC)c1)[C@H]2O` (some centres undefined), the Potency result is “inactive”.
In the case of `CO[C@@H](/C=C/CC/C=C/C(=O)O)[C@@H](O)[C@H](C)/C=C(\C)[C@@H](O)[C@H](C)C(=O)CCCC1CC(=O)NC(=O)C1` it was “inactive”.
The value for `COC(=O)C1=C2Nc3ccccc3[C@@]23CCN2CC(C(C)=O)C1C[C@H]23` (some centres undefined) was “inactive”; that for `CNCCc1c[nH]c2ccccc12` was “inactive”.
In the case of `CCC[C@H]1CC[C@H]2[C@H](C)CCC[C@H]2N1` it was “inactive”; in that of `CN1C(=O)[C@]23CC4C(C)(C)[C@@]5(C[C@@]41CN2CC[C@@]3(C)O)C(=O)Nc1c5ccc2c1OC=CC(C)(C)O2` (some centres undefined), “inactive”; in that of `CC1=CC2CC[C@@H]3[C@@H](C)C[C@H](C)[C@@H](C1)N23` (some centres undefined), “inactive”.
Turning to `CC[C@@H]1CN2CC[C@@]3(O)C(=Nc4cccc(OC)c43)[C@@H]2C[C@@H]1/C(=C\OC)C(=O)OC`, the Potency entry is “inactive”.
In the case of `CC[N@@+]1([O-])C[C@]2(C)CC[C@@H](O)[C@@]34C5C[C@H]6CC[C@@]5(C(C[C@H]23)C41)[C@H](O)[C@@]6(O)CO` (some centres undefined) it was “inactive”; in that of `COc1ccc(C23Oc4cc(OC)cc(OC)c4[C@](O)([C@H](c4ccccc4)C2C(=O)NCCCCNC(=O)c2ccccc2)[C@@H]3O)cc1` (some centres undefined), “inactive”; in that of `C[C@@H]1CC[C@@H](c2ccoc2)N2C[C@@]3(CC[C@@H]12)CS[C@@]1(CC[C@H]2[C@H](C)CC[C@@H](c4ccoc4)N2[C@@H]1O)C3`, 7.41 µM (active).
`C=C1[C@@H](C)[C@H]2[C@H](Cc3ccccc3)NC(=O)[C@]23OC(=O)/C=C/[C@H](O)CCC[C@@H](C)C/C=C/[C@H]3[C@@H]1O`: the Potency was 13.2 µM (active).
For the compound `CNCCc1ccccc1`, the Potency entry is “inactive”.
In the case of `O=C(c1ccccc1O)c1[nH]c(Cl)c(Cl)c1-n1c(C(=O)c2ccccc2O)cc(Cl)c1Cl`, the Potency is 1.32 µM (active).
The value for `COc1ccc2c3c([nH]c2c1)C(C)=NCC3` was “inactive”.
